Measured values published in the supplement of paper PMC5919970.
Where a name gives a salt, the structure may show the parent alone. In all, about 2,000 compounds were measured (“fractional viability relative to vehicle”: median about 0.91, lowest 2% from about 0.045 on). Only a selection was taken, and the lowest values are over-represented in it overall.

Tested on: TYKNU
Experiment: fractional viability relative to vehicle; TYKNU is a high-grade serous ovarian cancer line; higher = less growth inhibition
Conditions: 72 h
Outline: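 Drug treatment lasted 72 h, with cells grown at 37 °C in 5% CO2 in RPMI 1640 supplemented with 10% FBS. Beforehand, TYKNU control cells or their lentiCRISPRv2 knockout derivatives had been seeded at 500 cells per well into drug-stamped 384-well plates carrying a ~2100-compound library at 2 or 10 μM, in duplicate. Viability came from Cell Titer Glo luminescence, with averaged duplicate treatment wells normalised to duplicate control wells in the same plate position.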

[1] = 2uM, genotype: DNM1L knockout (sgDNM1L #1)
[2] = 2uM, genotype: sgCTRLA1 (non-targeting control)
[3] = 10uM, genotype: DNM1L knockout (sgDNM1L #1)
[4] = 10uM, genotype: sgCTRLA1 (non-targeting control)

Row | SMILES | fractional viability [1] | fractional viability [2] | fractional viability [3] | fractional viability [4]
1 | C[C@@H]1CC[C@@]2(OC1)O[C@H]1C[C@H]3[C@@H]4CC=C5C[C@@H](O[C@@H]6O[C@H](CO)[C@@H](O[C@@H]7O[C@@H](C)[C@H](O)[C@@H](O)[C@H]7O)[C@H](O)[C@H]6O[C@@H]6O[C@@H](C)[C@H](O)[C@@H](O)[C@H]6O)CC[C@]5(C)[C@H]4CC[C@]3(C)[C@H]1[C@@H]2C [Dioscin] | 0.0559 | 0.0816 | 0.0468 | 0.0196
2 | Cc1cc2c(C(C)C)c(O)c(O)c(C=O)c2c(O)c1-c1c(C)cc2c(C(C)C)c(O)c(O)c(C=O)c2c1O [Gossypol] | 0.9 | 1.04 | 0.253 | 0.247
3 | CCN(Cc1ccc(Cl)nc1)/C(=C/[N+](=O)[O-])NC [Nitenpyram] | 0.733 | 1.08 | 0.638 | 0.862
4 | Cc1ccc(-n2nccn2)c(C(=O)N2CCN(c3nc4cc(Cl)ccc4o3)CC[C@H]2C)c1 [Suvorexant (MK-4305)] | 0.969 | 1.14 | 0.861 | 1.04
5 | CC(C)=CCC[C@]1(C)C=Cc2c(O)c3c(c(CC=C(C)C)c2O1)O[C@]12C(=C[C@@H]4C[C@H]1C(C)(C)O[C@@]2(C/C=C(/C)C(=O)O)C4=O)C3=O [Gambogic Acid] | 0.068 | 0.0361 | 0.0214 | 0.00876
6 | CN(C)Cc1c[nH]c2ccccc12 [Gramine] | 0.908 | 1.14 | 0.859 | 0.971
7 | [O-][n+]1ccccc1[S-].[O-][n+]1ccccc1[S-].[Zn+2] [Zinc Pyrithione] | 0.0424 | 0.0207 | 0.0251 | 0.0128
8 | Cc1sc2c(c1C)C(c1ccc(Cl)cc1)=N[C@@H](CC(N)=O)c1nnc(C)n1-2 | 0.35 | 0.412 | 0.319 | 0.408
9 | c1ccc([C@@H]2C[C@H]2NC2CCNCC2)cc1 | 0.728 | 0.964 | 0.712 | 0.824
10 | CC(=O)Nc1ccc(Cc2ccc(NC(C)=O)cc2)cc1 | 0.759 | 0.99 | 0.747 | 0.791
11 | O=C(O[C@H]1C[C@H]2CC[C@@H](C1)[N+]21CCCC1)C(O)(c1ccccc1)c1ccccc1 [Trospium chloride] | 0.962 | 1.06 | 0.908 | 1.09
12 | Cc1cccc(Cc2c[nH]cn2)c1C [Detomidine HCl] | 1.07 | 1.01 | 0.798 | 1.1
13 | CN[C@@H]1C[C@H]2O[C@@](C)([C@@H]1OC)n1c3ccccc3c3c4c(c5c6ccccc6n2c5c31)C(=O)NC4 [Staurosporine] | 0.092 | 0.066 | 0.0336 | 0.0269
14 | Cn1c(COP(=O)(NCCBr)NCCBr)cnc1[N+](=O)[O-] | 1.47 | 1.27 | 0.89 | 1.27
15 | CCN(CC)C(=O)c1ccc(C2=CC3(CCNCC3)Oc3cccc(O)c32)cc1 | 1.05 | 1.03 | 0.914 | 0.931
16 | C[C@@H]1O[C@@H](O[C@H]2C[C@@H](O)[C@]3(CO)[C@H]4[C@H](O)C[C@]5(C)[C@@H](C6=CC(=O)OC6)CC[C@]5(O)[C@@H]4CC[C@]3(O)C2)[C@H](O)[C@H](O)[C@H]1O [Ouabain] | 0.05 | 0.0369 | 0.0346 | 0.0311
17 | N#C[C@H](O[C@@H]1O[C@H](C(=O)O)[C@@H](O)[C@H](O)[C@H]1O)c1ccccc1 [Laetrile] | 0.984 | 1.23 | 0.709 | 1.16
18 | COc1cc(-n2c(=S)[nH]c3ccccc3c2=O)c(Cl)cc1Cl [Mdivi-1] | 0.879 | 0.994 | 0.654 | 0.851
19 | Cc1cccc(C)c1NC(=O)CN1CCCC1=O [Nefiracetam] | 0.909 | 1.08 | 1.02 | 1.16
20 | CC(C)N(CCNC(=O)CN1CCCC1=O)C(C)C [Pramiracetam] | 0.94 | 1.16 | 0.882 | 1.02
21 | C[C@@H]1[C@H](O)[C@@H](C)/C=C/C=C/CC/C=C/C=C/C=C/C=C/[C@H](O[C@H]2O[C@@H](C)[C@H](O)[C@@H](N)[C@H]2O)C[C@@H]2O[C@](O)(C[C@@H](O)[C@H](O)CC[C@@H](O)C[C@@H](O)C[C@@H](O)CC(=O)O[C@H]1C)C[C@H](O)[C@H]2C(=O)O [Nystatin (Fungicidin)] | 0.929 | 1.11 | 0.854 | 1.03
22 | O=C(O)c1nn(Cc2ccc(Cl)cc2Cl)c2ccccc12 [Lonidamine] | 0.961 | 1.06 | 0.87 | 1.16
23 | Cc1sc2c(c1C)C(c1ccc(Cl)cc1)=N[C@@H](CC(=O)OC(C)(C)C)c1nnc(C)n1-2 | 0.37 | 0.516 | 0.278 | 0.394
24 | O=C(O)CNC(=O)c1c(O)c2ccccc2n(Cc2ccccc2)c1=O | 1.04 | 1.17 | 0.762 | 1
25 | O=c1[nH]c2ccc(Cl)cc2c(N[C@@H]2CN3CCC2CC3)c1-c1nc2ccccc2[nH]1 | 0.154 | 0.195 | 0.0777 | 0.0446
26 | O=S(=O)(CC1CS1)c1ccc(Oc2ccccc2)cc1 (centres undefined) | 0.744 | 0.851 | 0.163 | 0.172

Row | SMILES | fractional viability [1] | fractional viability [2] | fractional viability [3] | fractional viability [4]
27 | C[C@](O)(COc1ccc(C#N)cc1)C(=O)Nc1ccc(C#N)c(C(F)(F)F)c1 | 1 | 1.13 | 0.879 | 1.03
28 | CCN1CCN(C(=O)Cc2ccc(Nc3ncc(F)c(Nc4ccc(C(=O)Nc5ccccc5Cl)cc4)n3)cc2)CC1 [Aurora A Inhibitor I] | 0.904 | 0.926 | 0.0479 | 0.0775
29 | NC(=O)CN1CC(O)CC1=O (centres undefined) [Oxiracetam] | 0.755 | 1.16 | 0.688 | 0.976
30 | C#C[C@]1(O)C=C[C@H]2[C@@H]3CCC4=CC(=O)CC[C@@H]4[C@H]3CC[C@@]21CC [Gestodene] | 1.13 | 1.04 | 0.861 | 0.945
31 | CC1=C(O)C(=O)C=C2C1=CC=C1[C@@]2(C)CC[C@@]2(C)[C@@H]3C[C@](C)(C(=O)O)CC[C@]3(C)CC[C@]12C [Celastrol] | 0.0457 | 0.0557 | 0.0154 | 0.0139
32 | CC(C)(C)c1cc(C=C(C#N)C#N)cc(Br)c1O | 1.21 | 1.08 | 1.09 | 0.939
33 | CCOc1ccccc1-n1c(C(C)N2CCN(C(=O)COc3ccc(Cl)cc3)CC2)nc2ccccc2c1=O (centres undefined) [Erastin] | 0.123 | 0.0716 | 0.0411 | 0.0416
34 | O=[N+]([O-])/C=C/c1ccc2c(c1)OCO2 | 0.362 | 0.336 | 0.0604 | 0.0474
35 | Cc1cccc(C(C)c2c[nH]cn2)c1C (centres undefined) [Medetomidine HCl] | 1.09 | 1.09 | 0.755 | 1.03
36 | O=[N+]([O-])c1ncc[nH]1 [Azomycin] | 0.753 | 1.09 | 0.757 | 0.975
37 | CC[C@H](C)[C@@H]([C@@H](CC(=O)N1CCC[C@H]1[C@H](OC)[C@@H](C)C(=O)N[C@H](C)[C@@H](O)c1ccccc1)OC)N(C)C(=O)[C@@H](NC(=O)[C@@H](NC)C(C)C)C(C)C [Monomethyl auristatin E (MMAE)] | 0.0977 | 0.0889 | 0.0769 | 0.0612
38 | Cc1cccc([C@H](C)c2c[nH]cn2)c1C [Dexmedetomidine] | 1.06 | 1.23 | 0.8 | 1.05
39 | CCCCCCCCCCCCCCCC[n+]1ccccc1 [Cetylpyridinium Chloride] | 0.216 | 0.196 | 0.0152 | 0.0105
40 | Cc1ccccc1-n1c(Cn2ncc3c(N)ncnc32)nc2cccc(C)c2c1=O | 0.87 | 1.14 | 0.731 | 1.15
41 | CCc1c(C(=O)C(N)=O)c2c(OCC(=O)O)cccc2n1Cc1ccccc1 | 1.09 | 1.02 | 0.94 | 0.973
42 | Cn1cc(C2=C(c3cn(C4CCN(Cc5ccccn5)CC4)c4ccccc34)C(=O)NC2=O)c2ccccc21 | 0.952 | 0.961 | 0.948 | 0.916
43 | Cc1cc(C(C#N)c2ccc(Cl)cc2)c(Cl)cc1NC(=O)c1cc(I)cc(I)c1O (centres undefined) [Closantel] | 1.13 | 1.17 | 0.948 | 1.1
44 | Cc1cc(C(C#N)c2ccc(Cl)cc2)c(Cl)cc1NC(=O)c1cc(I)cc(I)c1O (centres undefined) [Closantel Sodium] | 0.98 | 1.19 | 0.879 | 0.97
45 | COc1ccc(C[C@H]2NC[C@H](O)[C@H]2OC(C)=O)cc1 [Anisomycin] | 0.109 | 0.0785 | 0.118 | 0.0319
46 | COc1cc(C)[nH]c(=O)c1CNC(=O)c1c(C)n([C@H](C)C2CCOCC2)c2ccccc12 | 0.85 | 0.972 | 0.755 | 0.698
47 | CCc1cc2c(s1)-n1c(C)nnc1CN=C2c1ccccc1Cl [Etizolam] | 0.778 | 1 | 0.707 | 0.96
48 | CC(C)(C)[C@]1(O)CC2OC(=O)CC23C(=O)OC2OC(=O)[C@H](O)C231 (some centres undefined) [Bilobalide] | 0.854 | 1.09 | 0.975 | 1.11
49 | O=C1CCC[C@@H]2[C@H]3CCCN4CCC[C@@H](CN12)[C@@H]34 [(+)-Matrine] | 0.865 | 1.03 | 0.795 | 1
50 | COc1cc([C@@H]2c3cc4c(cc3[C@H](O)[C@H]3COC(=O)[C@@H]23)OCO4)cc(OC)c1OC [Picropodophyllin (PPP)] | 0.139 | 0.142 | 0.121 | 0.0713
51 | O=C(NCC1CCOCC1)c1cnc(Nc2ccc(Cl)cc2Cl)nc1C(F)(F)F | 1.03 | 1.32 | 0.768 | 1.19
